A selection: hits, their analogues and other compounds. The true share with any hit is near 19%.
TGFb SMAD3 inh – blocks TGF-b signaling | HepG2 CAGA-GFP TGF-b/SMAD3 reporter, GFP fluorescence, 18 h; TGF-beta stimulated, 500 pg/mL final | Potency, µM (titrated, usually from 46.1 µM), without a hit: at the highest dose activity, negative = inhibition, hits mostly inhibitors | 410,000 tested, 1.2% active | AID 588855; note: potency is the fitted concentration of half-maximal effect; % is set by controls: 0 for no effect and ±100 for the full control effect; nearly all actives have a fitted effect of over 65% in size
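Using HEPG2 CAGA-GFP reporter cells at 1000 cells/well, we pinned test compounds, stimulated with recombinant TGF-beta (500 pg/mL final) and measured total well GFP after 18 h.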
DT40 TDP1 CPT – growth inhibition of DT40 Tdp1-/-;hTDP1 cells with camptothecin (screen for TDP1 inhibitors); chicken DT40 Tdp1-/-;hTDP1 cells + 20 nM CPT, ATP luminescence, 48 h; Potency, µM (titrated, usually from 46.2 µM), without a hit: at the highest dose activity change, negative = growth inhibition, actives largely listed as inhibitors; 420,000 tested, 12% active; note: potency is the fitted concentration of half-maximal effect; % is set by controls: 0 for no effect and ±100 for the full control effect; nearly all actives have a fitted effect of over 55% in size
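Cell growth measured by CellTiter-Glo luminescence after a minimum 48 h, 37 C compound exposure with 20 nM CPT in Tdp1-knockout DT40 cells stably expressing hTDP1, seeded 400/well; qHTS titration format.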
TDP1 cell noCPT – qHTS for Inhibitors of human tyrosyl-DNA phosphodiesterase 1 (TDP1): qHTS in cells in absence of CPT | 420,000 tested, 15% active | AID 686978, 2013 | Potency, µM (titrated, usually from 46.2 µM), without a hit: at the top dose activity change, negative = growth inhibition, usual class: inhibitors | DT40 Tdp1-/- hTDP1 cells, no CPT, ATP luminescence, 48 h; note: potency is the fitted concentration of half-maximal effect; % is set by controls: 0 for no effect and ±100 for the full control effect; nearly all actives have a fitted effect of over 55% in size
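Growth kinetics read by CellTiter-Glo luminescence after ≥48 hr at 37 °C. Cells: DT40 Tdp1-/- stably carrying human TDP1, 400 per well, compound exposure in the absence of CPT (DMSO vehicle).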
HepG2 viability – HepG2 cytotoxicity, counter-screen for TGF-b inhibitors. Potency, µM (doses to about 46.1 µM), inactives show top-dose activity change, negative = cytotoxicity, hits mostly cytotoxic. AID 588856. HepG2 CAGA-GFP viability, ATP luminescence, 18 h. 410,000 tested, 0.76% active; note: potency is the fitted concentration of half-maximal effect
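CellTiter-Glo luminescence gave cytotoxicity after 18 hours at 37 degrees C. The cells were HepG2 CAGA-GFP in 1% FBS DMEM, stimulated with 500 pg/mL TGF-beta after compound addition. %Activity was normalised to no-cell wells (complete cell-killing) and DMSO (no toxicity), and curves were fitted and classified.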
TDP1 inh – blocks human tyrosyl-DNA phosphodiesterase 1 | 350,000 tested, 0.28% active | recombinant TDP1, AlphaScreen DNA substrate cleavage | Q9NUW8 | AID 485290 | Potency, µM (titrated, usually from 130 µM), for the others: at the top dose activity change, negative = inhibition, most hits filed as inhibitors; note: potency is the fitted concentration of half-maximal effect; % is set by controls: 0 for no effect and ±100 for the full control effect; nearly all actives have a fitted effect of over 40% in size
Target sequence (Q9NUW8 whole entry, looked up): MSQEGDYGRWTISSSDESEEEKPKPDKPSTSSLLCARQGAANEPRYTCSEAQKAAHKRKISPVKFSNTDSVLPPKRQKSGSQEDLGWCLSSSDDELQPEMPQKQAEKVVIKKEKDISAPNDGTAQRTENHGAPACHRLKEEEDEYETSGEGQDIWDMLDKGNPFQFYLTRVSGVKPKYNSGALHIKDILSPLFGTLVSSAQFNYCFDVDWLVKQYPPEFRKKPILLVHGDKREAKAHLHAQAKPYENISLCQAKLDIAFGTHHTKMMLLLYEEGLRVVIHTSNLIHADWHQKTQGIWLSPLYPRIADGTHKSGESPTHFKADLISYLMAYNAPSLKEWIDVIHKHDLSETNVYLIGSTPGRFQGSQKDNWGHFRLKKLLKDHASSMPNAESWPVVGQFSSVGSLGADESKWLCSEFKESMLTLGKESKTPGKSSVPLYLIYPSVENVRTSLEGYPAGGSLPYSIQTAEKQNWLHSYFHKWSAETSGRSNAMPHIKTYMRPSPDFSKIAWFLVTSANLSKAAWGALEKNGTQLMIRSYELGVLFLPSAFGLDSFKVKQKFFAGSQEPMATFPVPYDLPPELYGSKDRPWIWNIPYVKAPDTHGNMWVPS
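Steps: enzyme plus compound, 15 min RT; add biotin/phosphotyrosine-FITC oligonucleotide (15 nM final), react 5 min; add donor/acceptor beads (10 ug/ml final), 10 min; read AlphaScreen. Tdp1 at 1 nM final.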
IL1B secr inh – blocks inflammasome-driven IL-1 beta release; THP-1 LPS/ATP IL-1B secretion, AlphaLISA, 16 h; stronger effect = lower value; activity change, % at 57.5 µM; 360,000 tested, 4.7% active; AID 743279; in the data active = activity change below about -50%; inconclusive = mostly about -30% to -49%; note: % is set by controls: 0 for no effect and ±100 for the full control effect
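Secreted IL-1B measured by AlphaLISA bead assay after 16 h compound exposure of THP-1 cells; compounds (final up to 57.5 uM) added 1 h before LPS (250 ng/mL) and ATP (1.25 mM) stimulation; lower signal means less secretion.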
Starred values were filed as active, the others as inactive; ? = inconclusive; · = no result given. Unless noted, calls come from the whole dose curve; as a rule, active = well fitted curve in the direction sought with a large enough effect; inconclusive = small, poorly fitted or top-dose-only effect, or another doubt; inactive = no such curve, though single readings can be large; an effect the other way counts as inactive or inconclusive.

SMILES	TGFb SMAD3 inh	DT40 TDP1 CPT	TDP1 cell noCPT	HepG2 viability	TDP1 inh	IL1B secr inh
CCOC(=O)CSc1nnc(NCC(=O)OC(C)C)c(=O)[nH]1	-5.7%	10.3µM*	23.1µM*	-6.0%	2.3%	13.9
CC(=O)c1cccc(NC(=O)CCS(=O)(=O)c2cc(Br)cc3c2N(C(=O)C2CC2)CC3)c1	18.3%	?	?	-10.0%	0.0%	·
COc1ccc(/C=N/Nc2ncnc3sc(C)c(C)c23)cc1	?	2.91µM*	4.11µM*	-39.2%	2.7%	-16.4
O=C(Cn1cc(SCc2ccc(F)cc2)c2ccccc21)N1CCOCC1	-0.4%	?	16.4µM*	-4.3%	2.6%	0.0
COC(=O)c1c(N)[nH]c(C(=O)c2ccccc2)c1-c1ccc(Br)cc1	·	16.4µM*	?	·	·	34.4
Cc1cccc(C)c1NC(=O)C(C1CC1)n1c(=O)c(-c2ccco2)nc2ccccc21 (configuration not stated)	·	?	?	·	·	-3.2
Cc1ccc(S(=O)(=O)N(C)C)cc1NC(=O)c1ccc2ccccc2n1	2.0%	20.6µM*	?	-19.2%	2.6%	19.0
Cc1onc(-c2ccccc2Cl)c1C(=O)Nc1nnc(C2CCCCC2)s1	-22.4%	?	?	-19.7%	·	·
Cc1cccc(N(CC(O)CN2CCCC2)S(=O)(=O)c2ccccc2)c1 (configuration not stated)	-1.4%	-4.3%	2.0%	6.6%	6.2%	-9.8
O=S(=O)(c1ccccc1)[C@@]1(c2ccccc2)C[C@@H]2ON=C(c3cccc(Br)c3)[C@@H]2C1	-2.4%	4.61µM*	3.66µM*	-5.6%	-3.8%	58.5
CC(C)CN1CCC2(CC1)CCN(C(=O)c1ccco1)CC2	·	4.3%	-15.8%	·	·	·
CC(NC(=O)c1cccc(S(=O)(=O)N(C)c2ccccc2)c1)c1cccnc1 (configuration not stated)	0.4%	18.4µM*	18.4µM*	-1.5%	1.5%	-6.1
CC(=O)Nc1ccc2c(c1)Cc1c(F)cccc1-2	13.0%	-6.8%	-3.7%	-32.0%	·	9.2
CN(C)CCNC(=O)CN1C(=O)CCn2nc(-c3cn(C)c4ccccc34)cc21	0.4%	-13.3%	4.4%	11.3%	1.8%	·
Cc1ccc(CCNC(=O)c2cn(C)c3ccc(S(=O)(=O)N(C)C4CCCCC4)cc3c2=O)cc1	-4.5%	3.9%	-3.9%	1.5%	2.3%	·
COc1ccccc1C(=O)N=Nc1c(O)[nH]c2ccc([N+](=O)[O-])cc12	-22.5%	?	23.1µM*	-25.8%	5.9%	23.0
CC(=O)Nc1ccccc1-c1nc2ccccc2n(CC(=O)c2ccc(Br)cc2)c1=O	-0.1%	?	?	-10.4%	5.7%	·
Cc1ccc(S(=O)(=O)N2[C@@H](c3cccc(Cl)c3)C(C(=O)OC(C)(C)C)=CC[C@H]2c2cccc(Cl)c2)cc1	0.6%	9.2µM*	11.6µM*	-4.9%	·	6.4
CN1CCN(C(=O)c2ccc3c(c2)N(Cc2ccc(Cl)cc2)C(=O)c2ccccc2S3=O)CC1 (configuration not stated)	4.6%	-24.2%	-9.5%	-1.0%	5.3%	-18.0
CC(=O)O[C@@H]1CC[C@@]2(C)[C@H](C1)[C@H](OC(C)=O)C[C@@H]1[C@@H]2C[C@H]2[C@@H]3CN4C[C@H](C)CC[C@H]4[C@H](C)[C@H]3CC[C@@]12O	·	·	·	·	4.9%	·
CCc1c(-c2ccc(OC)cc2)ncn1Cc1cccc(-c2ccccc2)c1	·	7.31µM*	4.61µM*	·	·	-1.0
CCc1ccc(OCC(=O)Nc2ccncc2)c(Br)c1	-22.1%	?	10.3µM*	-18.6%	·	-8.8
CCOC(=O)c1c(C(F)(F)F)cc(-c2ccc(F)cc2)nc1C	?	-2.8%	-38.5%	-35.7%	-0.6%	-3.4
CCN(c1ccccc1)S(=O)(=O)c1ccc(Oc2ccc(C(C)=O)cc2OC)nc1	?	?	16.4µM*	-30.5%	0.3%	14.2
Cc1ccc(CNC(=O)c2nc(-c3ccc(Cl)cc3)n3c2CCCCC3)cc1	?	?	18.4µM*	-25.3%	11.2%	·
COc1ccccc1C1C2CCCCC2(O)CCN1CC(=O)Nc1ccccc1 (configuration not stated)	3.3%	?	?	-0.2%	-1.9%	28.2

Screening data (PubChem BioAssay)
